The source of these data is PubChem BioAssay AID1309 (The Scripps Research Institute Molecular Screening Center, 2008).

Out of some 1,200 compounds screened, about 130 (11%) were called active. These entries were drawn from the full list. Unmarked numbers belong to inactive results. Cut-off read from the data, not from the text of the source: active = activation above about 120%; inactive = the rest.

The nature of this experiment: NF-kB reporter activators in human cells, counter-screen for STAT3 activator project (AID 1309).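 Note: reporter induced by TNF-alpha stimulation; 100% = median of stimulated DMSO wells and 0% = no signal.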 As to conditions: NF-kappaB reporter activation, at 5.7 µM, active compounds read high.
For the compound `CCNCc1cc2cc(C)ccc2[nH]c1=O`, the activation (% of control) is 101%. For the compound `COc1cccc(NC(=S)C(C#N)=C2N(C)c3ccccc3N2C)c1`, the activation (% of control) is 94.8%. In the case of `COc1ccc(Cl)cc1NC(=O)c1oc(C)nc1C`, the activation (% of control) is 108%. As to `O=C(C1CCN(S(=O)(=O)Cc2ccccc2)CC1)N1CCCc2ccccc21`, the activation (% of control) is 108%. Next, `CCOC(=O)C1CCN(c2ncnc3c2oc2ccc(Br)cc23)CC1`: 102%; `Cc1ccc(-c2cc(C(=O)Nc3nn[nH]n3)c3ccccc3n2)c(C)c1`: 99.3%. For `COc1ccccc1-c1nnc(SCC(=O)N2CC(C)CC(C)C2)o1` (stereo not given), the activation (% of control) is 101%. As for `COc1ccccc1-c1nnc(NC(=O)c2ccc3ncsc3c2)o1`, the activation (% of control) was 127% (active). For `O=C(Nc1cc(C(F)(F)F)ccc1Cl)c1cc(C2CC2)on1`, the activation (% of control) was 100%. For `Cc1cccc(N(CC(=O)N=Nc2c(O)[nH]c3ccccc23)S(C)(=O)=O)c1C` the value was 103%. Regarding `Cc1nc2ccccc2cc1O`, the activation (% of control) is 98%. For the compound `OC(COc1ccc2ccccc2c1)CN1CCOCC1` (stereo not given), the activation (% of control) was 107%. In the case of `CN1C(=O)/C(=C\c2cc(Br)cs2)c2ccccc21`, the activation (% of control) was 120%. For the compound `Oc1cccc(C2c3[nH]c4ccccc4c3CCN2Cc2cnn(-c3ccccc3)c2)c1` (stereo not given), the activation (% of control) is 105%. Take `CCOC(=O)c1c(-c2cccc(C)c2)csc1NC(=O)c1c(-c2ccccc2)noc1C`: the activation (% of control) was 71.3%.

With `Cc1ccc(Nc2nc(-c3sc(NC(=O)c4ccccc4)nc3C)cs2)cc1`, the activation (% of control) is 102%. For `CC(=O)Nc1ccc(NC(=O)COc2ccccc2C(=O)Nc2cccc(Cl)c2Cl)cc1` the value was 102%; for `COCCCNc1nc2c(-c3cccc(C(F)(F)F)c3)nnn2c2ccccc12`, 109%; for `COc1ccccc1C1C2=C(COC2=O)Nc2cc3c(cc21)OCO3` (stereo not given), 166% (active). As for `CCOC(=O)CN(C)Cc1c[nH]c2ccccc12`, the activation (% of control) was 105%. In the case of `O=C(O)CSCc1nc2ccccc2s1`, the activation (% of control) is 112%. As for `O=c1[nH]c(CSc2ncc(-c3ccc(F)cc3)n2Cc2ccco2)nc2ccccc12`, the activation (% of control) is 107%. Regarding `COc1ccccc1N1CCN(C(=O)c2cc3c(-c4ccc(Cl)cc4)nn(C)c3s2)CC1`, the activation (% of control) was 101%.

As for `COc1ccc(C)cc1NC(=O)c1[nH]c(C)c(C(C)=O)c1C`, the activation (% of control) was 99.2%. Take `Cc1ccc(NC(=O)c2cc([N+](=O)[O-])ccc2Cl)c(O)c1`: the activation (% of control) was 107%. With `CC(C)CNC(=O)COC(=O)/C=C/c1ccccc1[N+](=O)[O-]`, the activation (% of control) is 97.8%. Consider `O=[N+]([O-])c1ccc(N2CCN(S(=O)(=O)c3ccc4ccccc4c3)CC2)cc1NCc1ccco1`, for which the activation (% of control) is 105%. For `CSc1nc(N(C)NC(=O)c2cccc(C)c2)c2ccccc2n1` the value was 159% (active); for `Cc1ccc(/C=N/NC(=O)COc2ccccc2-c2ccccc2)cc1`, 155% (active). For `Cc1ccc(S(=O)(=O)Nc2nc3ccccc3nc2N2CCc3ccccc3C2)cc1` the value was 107%. Consider `O=C(O)CS/C(=C\c1ccc(F)cc1)c1nc2ccccc2s1`, for which the activation (% of control) was 116%. With `Cc1ccc(OCc2nnc(SC3CCc4ccccc4C3=O)n2C)cc1` (stereo not given), the activation (% of control) is 111%. For the compound `COc1ccc(NC(=O)ON=C2c3ccccc3-c3ccccc32)cc1`, the activation (% of control) is 108%. For `C=CCn1c(-c2ccccc2OCC)n[nH]c1=S`, the activation (% of control) was 115%. As to `c1ccc(-c2cn3c(n2)CCc2ccc4cccnc4c2-3)cc1`, the activation (% of control) was 106%.

`CCSc1nnc(-c2cc3c(s2)-c2ccccc2CC3)o1`: the activation (% of control) was 118%. Next, `CCn1c(SCC(=O)N/N=C/C=C/c2ccccc2[N+](=O)[O-])nnc1-c1ccccc1`: 101%; `O=C(Cc1c[nH]c2ccccc12)OCCOC(=O)Cc1c[nH]c2ccccc12`: 99.2%.

In the case of `Cc1csc2ncc(C(=O)N(Cc3ccccc3)c3ccccn3)c(=O)n12`, the activation (% of control) was 103%. For `Cn1nc(-c2ccc(Cl)cc2)c2cc(C(=O)NCc3ccco3)sc21` the value was 104%.

With `Cc1nc(N=C(N)N)nc2c(C)cccc12`, the activation (% of control) is 110%. Take `Cc1cccc(C(=O)Nc2nnc(Cc3c[nH]c4ccccc34)s2)c1`: the activation (% of control) was 101%. Regarding `COc1nc(N=C(N)N)nc2c(C)cccc12`, the activation (% of control) is 109%. `N#Cc1ccccc1NC(=O)COc1c(Br)cc(Br)c2cccnc12`: the activation (% of control) is 107%. Turning to `Fc1ccc2nc(-c3ccccc3)nc(SCc3nnc(-c4ccccc4)o3)c2c1`, the activation (% of control) was 106%. For `C/C(=N\c1nc2ccccc2n1C)c1cc(Cl)ccc1O` the value was 99.6%.

Regarding `COc1cc(NS(=O)(=O)c2ccc(N/C=C(\C=O)c3nc4cc(Cl)ccc4o3)cc2)nc(OC)n1`, the activation (% of control) is 104%. In the case of `Oc1c(C=Nc2cccc3nsnc23)ccc2ccccc12`, the activation (% of control) is 96.6%. Regarding `O=C1CCCN1CCCNc1ncnc2c1[nH]c1ccccc12`, the activation (% of control) is 100%. As for `CSCCC(NC(=O)c1ccco1)C(=O)OCC(=O)Nc1ncc(Cl)c(C)c1Cl` (stereo not given), the activation (% of control) is 97.1%.

As to `Cc1cccc(C(=O)N2CCc3c([nH]c4ccccc34)C2CC(C)C)n1` (stereo not given), the activation (% of control) is 110%. Take `COc1ccc(-c2c3c(=O)n(C)c(=O)n(C)c3cn2-c2cccc(OC)c2)cc1`: the activation (% of control) was 103%. For `COc1cccc(/C=C(/CC(=O)Nc2ccc(N3CCOCC3)cc2)c2nc3ccccc3s2)c1`, the activation (% of control) was 114%. In the case of `COc1cc(OC)cc(C(=O)N[C@H](C(=O)Nc2nc3ccccc3[nH]2)C(C)C)c1`, the activation (% of control) is 138% (active). As for `CN1CCN(c2ccc([N+](=O)[O-])c(Sc3nc4ccccc4[nH]3)c2)CC1`, the activation (% of control) is 102%.

Turning to `COC(=O)c1[nH]c2ccccc2c1NS(=O)(=O)c1ccc(OC)cc1OC`, the activation (% of control) is 104%. On to `Cn1cccc1C(=O)Nc1nccs1`, for which the activation (% of control) is 111%. As to `NC(=O)CSc1c[nH]c2ccccc12`, the activation (% of control) is 102%. Next, `C/C(=N\NC(=O)CNc1cccc2ccccc12)c1ccc(Br)s1`: 103%. Regarding `COc1ccc(C2c3[nH]c4ccccc4c3CCN2CCCn2cccn2)cc1C` (stereo not given), the activation (% of control) is 102%. On to `CCOc1ccc(C2c3[nH]c4ccccc4c3CCN2Cc2cn(CC)nc2C)cc1` (stereo not given), for which the activation (% of control) was 111%.

Turning to `CSc1nc2sc3c(c2c(=O)[nH]1)CCc1ccccc1-3`, the activation (% of control) is 108%.

Take `COC(=O)c1[nH]c2cccc(C)c2c1NC(=O)CN1CCCc2ccccc21`: the activation (% of control) was 96.7%. On to `CCOC(=O)N1CCN(CC(=O)Nc2cc(C)nn2-c2nc3ccccc3s2)CC1`, for which the activation (% of control) is 106%. `COC(=O)c1[nH]c2ccccc2c1NC(=O)CN1CCCc2ccccc21`: the activation (% of control) is 106%. With `COc1ccc(/C=N/Nc2ncnc3sc4c(c23)CCCC4)cc1O`, the activation (% of control) was 110%. In the case of `C=CCCC(=O)Nc1nc(C)c(-c2csc(Nc3ccc(Cl)cc3)n2)s1`, the activation (% of control) is 107%.

For the compound `CCCCC(=O)Nc1nc(C)c(-c2csc(Nc3ccc(Cl)cc3)n2)s1`, the activation (% of control) was 101%. For `N#Cc1c(C(F)(F)F)cc(-c2ccc(Cl)cc2)nc1SCC(=O)O` the value was 107%; for `Cc1ccc(C2=NN(C)c3nc4ccccc4n3C2)cc1`, 112%. As to `O=C(NCc1ccco1)c1cccn2c(=O)c3c4c(sc3nc12)CCCC4`, the activation (% of control) is 106%. In the case of `Cc1ccc(N=Nc2c(C)[nH]n(-c3ccccc3)c2=O)cc1`, the activation (% of control) was 106%.

Consider `Oc1cccc2ccc(/C=C/c3ccc(Br)s3)nc12`, for which the activation (% of control) is 122% (active). Next, `CCCS(=O)(=O)Nc1c(C(=O)O)[nH]c2ccccc12`: 103%; `COc1ccc([N+](=O)[O-])cc1C1NN=C(c2cccc3ccccc23)S1` (stereo not given): 114%.
